This is an account of results in the supplement of paper PMC12024424.

Counter-ions that a name gives are not always drawn.

For experiment [1], the system named is Staphylococcus aureus Sa2 (MRSA, cystic fibrosis isolate). As to the kind of experiment: growth reduction vs untreated control (OD550); higher = stronger antibacterial activity. Conditions: 0.1 mM; 24 h. As to the method: (§1)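 Single-dose screen of the MedChem Express Drug Repurposing Library (0.1 mM, 1% DMSO) against planktonic MRSA S. aureus Sa2 (CF isolate) in TSB in 96-well plates, 37 °C aerobic, 24 h. Assays were run in triplicate and repeated twice.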

The test system is the same in experiment [2]. The experiment in a line: growth reduction vs untreated control (viable cell count); higher = stronger antibacterial activity; extreme values may be limits of the assay. The settings on record: 0.1 mM; 24 h. As to the method:
as §1

In the case of `C[C@H]1Cc2c([nH]c3cc(Cl)c(F)cc23)[C@@]2(N1)C(=O)Nc1ccc(Cl)cc12` [Cipargamin], the growth reduction in experiment [1] and in experiment [2] was 100% in each case.

`Cc1cc(Nc2ncc(Cl)c(Nc3ccccc3S(=O)(=O)C(C)C)n2)c(OC(C)C)cc1C1CCNCC1` [Ceritinib dihydrochloride]: the growth reduction in experiment [1] and in experiment [2] was 100% throughout.

Regarding `COc1cccc(Nc2ncnn3ccc(CN4CC[C@@H](N)[C@H](O)C4)c23)c1`, the growth reduction in experiment [1] is 92.5%; in experiment [2], 94%.

For the molecule `CCOC(=O)N1CCC(=C2c3ccc(Cl)cc3CCc3cccnc32)CC1` [Loratadine], the growth reduction in experiment [1] and in experiment [2] was 100% each time.

Turning to `C[C@@H](NCCCc1cccc(C(F)(F)F)c1)c1cccc2ccccc12` [Cinacalcet (hydrochloride)], the growth reduction in experiment [1] and in experiment [2] was 100% each time.

Regarding `CC(C)(C)NCC(O)COc1ccccc1C1CCCC1` (single isomer, unassigned; (+)) [(+)-Penbutolol], the growth reduction in experiment [1] was determined as 91%; in experiment [2] it was 94%.

As for `CCCCCOc1ccccc1/C(=C\SC)n1ccnc1` [Neticonazole], the growth reduction in experiment [1] and in experiment [2] was 100% in each case.

Consider `O=C(O)c1cc(F)c2nc(N3[C@@H]4CC[C@H]3C[C@@H](OCc3c(-c5ccccc5OC(F)(F)F)noc3C3CC3)C4)sc2c1` [Tropifexor], for which the growth reduction in experiment [1] and in experiment [2] was 100% throughout.

Consider `CCc1cc(F)c2nc(N3CCC(NC4CCOCC4)CC3)c(-c3nc(C)no3)c(C)c2c1`, for which the growth reduction in experiment [1] came out at 100%; in experiment [2], 93%.

For `Oc1ccc2c(c1)CC[C@H](c1ccccc1)[C@@H]2c1ccc(OCCN2CCCC2)cc1` [Lasofoxifene (Tartrate)], the values for the growth reduction in experiment [1] and in experiment [2] were 98.2% and 100%, respectively.

For `CCN(CC)CCOc1ccc(C(=C(Cl)c2ccccc2)c2ccccc2)cc1` [Clomiphene (citrate)], the growth reduction in experiment [1] and in experiment [2] was 100% throughout.
